Drawing on PubChem BioAssay AID493131 (Broad Institute, 2011), this text covers activation for 37 compounds.

In all, about 340,000 compounds went through this assay and about 3,300 (0.97%) were called active.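 Rule for the calls: active = mean activation above about 17%, with every replicate also reaching it (limit read from the data, passing the limit was not always enough); inconclusive = only one of the two conditions met; inactive = the rest.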 Shown is part of a subset that was picked to be rich in actives.

Protein FosB (Mus musculus), sequence (P13346 whole entry, looked up): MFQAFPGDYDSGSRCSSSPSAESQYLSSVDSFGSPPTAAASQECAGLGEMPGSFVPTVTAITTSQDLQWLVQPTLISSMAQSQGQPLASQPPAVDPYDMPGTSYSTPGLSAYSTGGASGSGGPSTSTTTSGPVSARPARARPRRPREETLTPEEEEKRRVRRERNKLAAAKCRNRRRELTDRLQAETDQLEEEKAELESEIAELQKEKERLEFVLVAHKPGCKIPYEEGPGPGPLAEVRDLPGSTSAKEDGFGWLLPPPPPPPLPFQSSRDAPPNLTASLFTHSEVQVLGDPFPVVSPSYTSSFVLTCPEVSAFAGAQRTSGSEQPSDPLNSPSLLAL

This experiment addresses Protein FosB (Mus musculus) (UniProt P13346). Nature of the experiment: activators of delta FosB homodimer, primary screen, biochemical, fluorescence polarization, TAMRA-CDK5 oligo, single point (AID 493131).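 Note: fluorescence polarization rise as delta FosB binds a TAMRA Cdk5 AP-1 oligo.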 The settings on record: purified delta FosB, at 25 µM, hits give high values, percent of positive-control signal above neutral wells.
Consider `CC(=NC1CCN(Cc2ccccc2)CC1)c1c(O)[nH]c(=O)[nH]c1=O`, for which the activation is 6.14% (inactive). The result for `C=CCNC(=O)c1cc(-c2ccccc2O)on1` reads -2.37% (inactive). With `CC(Oc1cccc(NC(=O)c2cccs2)c1)C(=O)c1ccccc1` (configuration not stated), the activation is -3.07% (inactive).

With `Cc1ccccc1CC1(CO)CCCN(Cc2ccc3c(c2)OCCO3)C1` (configuration not stated), the activation was -8.09% (inactive). Take `COc1ccccc1CNC(=O)Cn1c(=O)oc2cc(Cl)ccc21`: the activation is 46.6% (active). The result for `O=C(CN1CCN(c2ccc(Cl)cc2)CC1)c1ccccc1` reads 1.64% (inactive); that for `Cc1cccc([C@@H]2[C@@H]3C(=O)N(Cc4ccccc4)C(=O)[C@@H]3[C@]3(Cc4ccc(Cl)cc4)C(=O)N(c4cccc(Cl)c4)C(=O)N23)c1`, -7.94% (inactive); that for `Cc1csc(CN(C)C(=O)CC2C(=O)NCCN2CC(C)(C)C)n1` (configuration not stated), -10.6% (inactive).

Consider `COc1ccccc1NC(=O)C1=C(C)Nc2nnnn2C1c1cccc(Br)c1` (configuration not stated), for which the activation was 27.9% (active). Next, `CC(Sc1nnnn1C1CCCCC1)C(=O)O` (configuration not stated): 1.4% (inactive). The result for `C=CCn1c(Oc2ccc(C(=O)OC)cc2)nc2c1c(=O)n(C)c(=O)n2C` reads 2.74% (inactive); that for `COc1ccc(OC)c(NC(=O)Cn2c(=O)oc3ccccc32)c1`, -3.42% (inactive). Next, `O=C1CC(Sc2ncn[nH]2)C(=O)N1c1ccccc1` (configuration not stated): 1.52% (inactive); `CC(=O)Nc1ccc(S(=O)(=O)NCC(=O)OCc2cc(=O)oc3ccc4ccccc4c23)cc1`: 38.6% (active). As to `CCOC(=O)COn1c(=O)c(-c2ccc(OCC)cc2)[n+]([O-])c2ccccc21`, the activation is -3.65% (inactive).

`COc1ccccc1OCC(O)CN1CCOCC1` (configuration not stated): the activation is -1.24% (inactive).

Consider `COc1ccc(-n2c(SCC(=O)Nc3sc4c(c3C#N)CCCC4)nnc2-c2ccc(O)cc2)cc1`, for which the activation is 23.1% (active). Next, `Cc1nc(/N=C(\N)NC(=O)NC2CCCCC2)nc2ccccc12`: 3.68% (inactive); `CSc1nc2c(c(=O)[nH]1)C(c1cccc(Cl)c1Cl)CC(=O)N2` (configuration not stated): -2.19% (inactive); `COc1ccccc1CC(=O)Nc1ccc(S(=O)(=O)N2CCCC2)cc1`: -8.89% (inactive).

`O=C(Nn1cnc2ccccc2c1=O)c1ccc(F)cc1Cl`: the activation was -11% (inactive). The result for `Cc1ccc(C(C)C)c(OCCSc2nc3ccccc3n2CC(=O)O)c1` reads -20.9% (inactive); that for `COc1ccc(/C=C/C(=O)Nc2ccc(C34CC5CC(CC(O)(C5)C3)C4)cc2)cc1OC`, 51.4% (active); that for `COc1cccc(/C=N/NC(=O)c2[nH]nc3c2CCc2ccccc2-3)c1O`, 76.1% (active). Regarding `COC(=O)C1=C(O)/C(=C/c2ccc(OCC(=O)Nc3ccccc3)cc2)N=C1C`, the activation is 13.8% (inactive).

On to `CCOc1ccc(Cn2nnc(C(=O)Nc3ccc(OC)cc3OC)c2N)cc1`, for which the activation is 7.56% (inactive). Turning to `Cc1cc(Nc2cc(N3CCN(C)CC3)nc(Sc3ccc(NC(=O)C4CC4)cc3)n2)n[nH]1`, the activation is 3.28% (inactive). The result for `CCOc1cc(NC(=O)c2ccccc2C(=O)O)c(OCC)cc1NC(=O)c1ccccc1F` reads -3.46% (inactive); that for `COc1ccc(-n2cnc3cc(NCc4ccco4)ccc32)cc1`, -0.508% (inactive); that for `COC(=O)c1cc(C(=O)N(Cc2ccccc2)c2ccccn2)cc([N+](=O)[O-])c1`, -5.79% (inactive). Next, `Cc1ccc(-c2nc(CS(=O)CC(=O)N3CCN(c4ncccn4)CC3)c(C)o2)cc1` (configuration not stated): -11.3% (inactive); `O=C(Cn1cnc2c(nnn2Cc2ccc(F)cc2)c1=O)NCc1ccc2c(c1)OCO2`: 17.6% (active). The result for `O=C(NCc1cccnc1)C12CC3CC(CC(C3)C1)C2` reads 0.989% (inactive); that for `C=CCn1c(=O)n(C)c2c(=O)n(C)c(=O)n(C)c21`, -1.42% (inactive). For `COC(=O)c1ccc(C23CC4(C2)[C@H](CN(Cc2cccnc2)[C@@H]4c2ccccc2)C3c2ccc(Cl)nc2)cc1` (some centres not stated), the activation was 23.5% (active).

For `CCOc1ccccc1-n1c(SCC(=O)NCc2ccco2)nnc1-c1ccncc1`, the activation is -2.73% (inactive). In the case of `Cc1ccsc1C(=O)NNC(=O)COc1ccc(Br)cc1`, the activation was -0.652% (inactive).
